# Test system: RIOK1
# Conditions: concentration: 1 μM, replicates: in singlicate; n = 1
# 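Note: KINOMEscan kinase panel screen.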
row,Compound,%Inh
1,Cc1occc1-c1ncc(OC[C@@H](N)Cc2c[nH]c3ccccc23)cc1-c1ccc2[nH]nc(C)c2c1.O=C(O)C(F)(F)F [GSK682037],95.1%
2,C[C@@H]1CC[C@@H](C(=O)Nc2ccccc2)CN1c1cc(-c2ccc3c(N)n[nH]c3c2)nc(N)n1 [GSK2286062],48%
3,CCn1c(-c2nonc2N)nc2c(C#CC(C)(C)O)ncc(OCCCCN)c21.O=C(O)C(F)(F)F.O=C(O)C(F)(F)F [GSK507274],16%
4,O=c1[nH]cc(-c2ccc(N3CCOCC3)cc2)c2sc(-c3cn[nH]c3)cc12 [GSK2276055],37%
5,COc1cccc(C2=C(Nc3ccc(Cl)c(C(=O)O)c3)C(=O)NC2=O)c1 [SB-390769],0%

# Test system: RIOK2
# Conditions: concentration: 1 μM, replicates: in singlicate; n = 1
row,Compound,%Inh
1,COC(=O)Nc1nc2cc(Oc3ccc(NC(=O)Nc4cc(C(F)(F)F)ccc4F)cn3)ccc2[nH]1.Cl.Cl [GW681170],0%
2,Fc1ccc(-c2ncn(C3CCNCC3)c2-c2ccnc(Oc3ccc(-c4ccccc4)cc3)n2)cc1 [SB-245391],0%
3,Cc1ccc(C)c(NC(=O)NC2CCN(c3ccnc(Nc4ccc(F)cc4)n3)C2)c1 (stereo not drawn) [GSK1379720],0%
4,CSc1cccc2c(-c3ccncn3)c(-c3ccc(F)cc3)nn12 [GW514786],0%
5,Oc1cc(Nc2ccnc3cc(I)ccc23)ccc1F [GW552771],29%
6,Cc1ccc(S(=O)(=O)Nc2ccc(Nc3nccc(Nc4cccc5[nH]ncc45)n3)cc2)cc1 [GSK581271],40%
7,COc1cccc(-c2ccc3c(NC(=O)C4CC4)n[nH]c3n2)c1 [SB-710903],0%
8,O=C(Nc1cccc(-c2nn3ccccc3c2-c2ccnc(Nc3cccc(C(F)(F)F)c3)n2)c1)c1c(F)cccc1F [GSK292658],6%
9,Cl.Cl.NCC(NCc1ccc(-c2ccnc3[nH]ccc23)s1)c1ccccc1 (stereo not drawn) [GSK1321565],44%
10,CCn1c(-c2nonc2N)nc2c(C#CC(C)(C)O)nc(OC[C@H](N)c3ccccc3)cc21 [GSK943949],0%
11,COCCOCCOc1cc2ncc3c4ccc(C#N)cc4[nH]c3c2cc1OC,0%
12,Clc1ccc(-c2nn3ncccc3c2-c2ccnc(Nc3ccc4c(c3)OCCO4)n2)cc1 [GW829116],0%
13,COc1cccc(NC(=O)NC2CCN(c3ccnc(Nc4cc(OC)c(OC)c(OC)c4)n3)C2)c1 (stereo not drawn) [GSK1379763],0%
14,COc1cccc(C(=O)Nc2cccc(Oc3ccc4nc(NC(=O)C5CC5)cn4n3)c2)c1,0%
15,CN(C)Cc1ccc(-c2ccc3c(Nc4ccc(Oc5ccccn5)cc4)ccnc3c2)o1 [GW567148],4%
16,Nc1ncc(-c2cccnc2)c2scc(-c3ccc4c(c3)CCN4C(=O)Cc3ccccc3)c12 [GSK683281],96.6%
17,COc1ccc(Nc2nccc(NCCNC(=O)c3cc4ccccc4s3)n2)cc1 [GSK1379896],0%
18,O=C(Nc1n[nH]c2nc(-c3ccc(O)cc3)ccc12)C1CC1 [SB-710363],0%
19,O=C(Nc1cccc(-c2nn3ccccc3c2-c2ccnc(Nc3cccc(F)c3)n2)c1)c1c(F)ccc(F)c1Cl [GSK357952],51%

row,Compound,%Inh
1,CN1CCN(Cc2cccc(-c3ccc4c(Nc5ccc(Oc6ccccc6)cc5)ccnc4c3)c2)CC1 [GW578342],0%
2,COc1cc(Nc2nccc(N3CCC(NC(=O)Nc4cccc(C(C)=O)c4)C3)n2)cc(OC)c1OC (stereo not drawn) [GSK1379753],0%
3,c1ccc(Oc2ccc(Nc3ccnc4cc(-c5ccc(CNCCN6CCOCC6)o5)ccc34)cc2)nc1 [GW567145],0%
4,CC(C)c1nc(-c2cccc(NS(=O)(=O)c3c(F)cccc3F)c2F)c(-c2ccnc(Nc3ccc(N4CCOCC4)nc3)n2)s1 [GSK2008607],0%
5,C[C@@H](Oc1cc(-n2cnc3cc(-c4ccnc(NCCS(C)(=O)=O)c4)ccc32)sc1C(N)=O)c1ccccc1Cl [GSK907232],22%
6,Cn1cc(-c2[nH]c3cc(NC(=O)[C@H](N)C4CCCCC4)cc4c3c2C=NNC4=O)cn1,21%
7,CCS(=O)(=O)c1ccc(OC)c(Nc2nccc(-c3c(-c4cccc(NC(=O)c5c(F)cccc5F)c4)nn4ncccc34)n2)c1 [GSK326180],0%
8,Cl.NC(=O)c1cccc(Nc2nccc(Nc3ccc(Oc4c(Cl)cccc4Cl)c(Cl)c3)n2)c1 [GW659009],53%
9,Nc1ncc(-c2ccc3nccc(-c4ccncc4)c3c2)cc1S(=O)(=O)N1CCOCC1 [GSK1627798],39%
10,Cn1cc(-c2ccc3c(c2)CCN3C(=O)Cc2cccc(Cl)c2)c2c(N)ncnc21 [GSK2606590],19%
11,CC(C)(C)c1ccc2nccc(Nc3cccc(O)c3)c2c1 [GW856795],0%
12,CC(=O)Nc1nc2cnc(Nc3cc(NC(=O)c4cccc(C5(C#N)CC5)c4Cl)ccc3C)nc2s1,5%
13,COc1cc(Nc2nccc(N3CCC(NC(=O)c4cc5ccccc5s4)C3)n2)cc(OC)c1OC (stereo not drawn) [GSK1379760],14%
14,Cc1occc1-c1ncc(OC[C@@H](N)Cc2c[nH]c3ccccc23)cc1-c1ccc2[nH]nc(C)c2c1.O=C(O)C(F)(F)F [GSK682037],6%
15,C[C@@H]1CC[C@@H](C(=O)Nc2ccccc2)CN1c1cc(-c2ccc3c(N)n[nH]c3c2)nc(N)n1 [GSK2286062],52%
16,CCn1c(-c2nonc2N)nc2c(C#CC(C)(C)O)ncc(OCCCCN)c21.O=C(O)C(F)(F)F.O=C(O)C(F)(F)F [GSK507274],0%
17,O=c1[nH]cc(-c2ccc(N3CCOCC3)cc2)c2sc(-c3cn[nH]c3)cc12 [GSK2276055],76%
18,COc1cccc(C2=C(Nc3ccc(Cl)c(C(=O)O)c3)C(=O)NC2=O)c1 [SB-390769],0%

# — PMC5540273 (PLoS ONE, 2017)
